Inconclusive results are not listed. The source made the active and inactive calls. Unless noted, calls come from the whole dose curve.
Columns and labels:
[1] = qHTS assay to identify small molecule antagonists of the vitamin D receptor (VDR) signaling pathway - cell viability counter screen (AID 743225; active = well fitted curve in the direction sought with a large enough effect in the repeat runs; an effect the other way counts as inactive or inconclusive; note: % is set by controls: 0 for no effect and ±100 for the full control effect; nearly all actives have a fitted effect of over 50% in size)
Method in brief: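 VDR-UAS-bla HEK 293T cells were plated and incubated 4 h at 37C, then dosed with compound plus 3 nM (final) 1-alpha,25-dihydroxyvitamin D3 for 16 h. After the 2 h beta-lactamase read, viability in the same wells was read as CellTiter-Glo luminescence after 30 min at room temperature.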

[2] = qHTS assay to identify small molecule agonists of the NFkB signaling pathway (AID 1159509; active = well fitted curve in the direction sought with a large enough effect in the signal ratio in the repeat runs, not every such curve was filed as active; the % refers to the signal ratio; note: series mostly up to about 61 µM; % is set by controls: 0 for no effect and ±100 for the full control effect)
Method in brief: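 NFkB-bla ME-180 cells with a beta-lactamase reporter under an NF-kB response element were plated overnight, treated with compounds in DMSO for 5 hr at 37 C, then loaded with FRET substrate for 1.5 hr at room temperature.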

[3] = qHTS assay to identify small molecule agonists of the NFkB signaling pathway - cell viability counter screen (AID 1159515); note: series mostly up to about 61 µM; % is set by controls: 0 for no effect and ±100 for the full control effect; nearly all actives have a fitted effect of over 55% in size
Method in brief: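 NFkB-bla ME-180 cells, 2,000/well, were plated overnight at 37 C, 5% CO2, then exposed to compounds in DMSO for 5 hr. After the bla FRET read, CellTiter-Glo was added to the same wells; luminescence was read after 30 min at room temperature.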

[4] = qHTS assay to identify small molecule agonists of the endoplasmic reticulum stress response signaling pathway - cell viability counter screen (AID 1159517); note: series mostly up to about 61 µM; % is set by controls: 0 for no effect and ±100 for the full control effect; nearly all actives have a fitted effect of over 50% in size
Method in brief: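 Luminescence readout: CellTiter-Glo, 30 min RT, same wells as the ESRE-bla reporter read. HeLa ESRE-bla, 1,500 cells/well, o/n 37 C; cpd 5 hr 37 C/5% CO2.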

[5] = molecular target: Nuclear receptor ROR-gamma (Homo sapiens) (UniProt P51449); test: qHTS assay to identify small molecule antagonists of the retinoid-related orphan receptor gamma (ROR-gamma) signaling pathway (AID 1159521; active = well fitted curve in the direction sought with a large enough effect in the repeat runs; an effect the other way counts as inactive or inconclusive; note: nearly all actives have a fitted effect of over 50% in size; note: potency is the fitted concentration of half-maximal effect;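 for activity change, negative = inhibition: CHO cells with doxycycline inducible ROR-gamma driving an RORE luciferase reporter; top concentration of the series differs between compounds; % is set by controls: 0 for no effect and ±100 for the full control effect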)
Method in brief: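 Tet-on ROR-gamma CHO cells with ROR response element-luciferase reporter; compounds added 2 hr before 1 uM doxycycline induction, then 16 hr at 37 C. Antagonism scored as decreased ONE-Glo luminescence.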

[6] = qHTS assay to identify small molecule agonists of the AP-1 signaling pathway - cell viability counter screen (AID 1159525); note: nearly all actives have a fitted effect of over 55% in size
Method in brief: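 ME-180 AP-1-bla, 2500 cells/well, Opti-MEM + 0.5% dialyzed FBS; overnight 37 °C; cpd 15-pt titration, 5 h 37 °C; CellTiter-Glo 30 min RT; luminescence read; normalised to TOAB and DMSO controls.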

[7] = qHTS assay to identify small molecule agonists of the AP-1 signaling pathway (AID 1159526); note: % is set by controls: 0 for no effect and ±100 for the full control effect
[8] = qHTS assay to identify small molecule agonists of the vitamin D receptor (VDR) signaling pathway - cell viability counter screen (AID 743224; active = well fitted curve in the direction sought with a large enough effect in the repeat runs; an effect the other way counts as inactive or inconclusive; note: series mostly up to about 63 µM; % is set by controls: 0 for no effect and ±100 for the full control effect; nearly all actives have a fitted effect of over 50% in size)
Method in brief: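 VDR-bla cells were preincubated 4 h at 37C/5% CO2, then exposed to compounds for 16 h. After the 2 h room-temperature bla FRET read, CellTiter-Glo was added to the same wells and luminescence read after 30 min.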

[9] = qHTS assay to identify small molecule antagonists of the retinoid-related orphan receptor gamma (ROR-gamma) signaling pathway - cell viability counter screen (AID 1159520; active = well fitted curve in the direction sought with a large enough effect in the repeat runs; an effect the other way counts as inactive or inconclusive)
Method in brief: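 Tet-on ROR gamma CHO cells (1,000/well) were plated 4 hr, given compounds in DMSO for 2 hr at 37 C, then induced with 1 uM final doxycycline for 16 hr. Viability was read as ATP by CellTiter-Glo luminescence after 30 min.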

[10] = qHTS assay to identify small molecule agonists of the endoplasmic reticulum stress response signaling pathway (AID 1159516; active = well fitted activation curve with a large enough effect in the signal ratio in the repeat runs, not every such curve was filed as active; the % refers to the signal ratio; note: % is set by controls: 0 for no effect and ±100 for the full control effect)
Method in brief: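 CellSensor ESRE-bla HeLa cells, carrying a beta-lactamase reporter driven by the ER stress response element, were plated overnight and exposed to compounds for 5 hr at 37 C. Reporter activity was read as FRET substrate fluorescence after 2 hr at room temperature.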

C=CCCCCCCCCC=O
inactive: Potency [1] | outcome [2] | outcome [3] | outcome [4] | Potency [5] | Potency [6] | outcome [7]

C[C@](N)(Cc1ccc(O)cc1)C(=O)O
inactive: activity change, negative = cytotoxicity [8] -0.278% [at 5.95 µM] | viability change, negative = cytotoxic [1] 4.51% [at 6.95 µM] | activation [2] 0.267% [at 6.95 µM] | activity, negative = cytotoxic [3] 2.4% [at 6.95 µM] | activity change, negative = cytotoxicity [4] -6.6% [at 6.95 µM] | activity, negative = cytotoxicity [9] 1.71% [at 8.39 µM] | activity change, negative = inhibition [5] 10.5% [at 8.39 µM] | viability change, negative = cytotoxic [6] 6.35% [at 6.97 µM] | activation [7] -6.83% [at 6.97 µM]

C[C@@H]1CCN(C(=O)[C@H](CCCN=C(N)N)NS(=O)(=O)c2cccc3c2NC[C@H](C)C3)[C@@H](C(=O)O)C1
inactive: Potency [8] | Potency [1] | outcome [2] | outcome [3] | outcome [4] | outcome [9] | Potency [5] | Potency [6] | outcome [7]

Brc1c(NC2=NCCN2)ccc2nccnc12
inactive: Potency [8] | Potency [1] | outcome [2] | outcome [3] | outcome [4] | outcome [9] | Potency [5] | Potency [6] | outcome [7]

CN1CCCC1
inactive: Potency [8] | Potency [1] | outcome [2] | outcome [3] | outcome [4] | outcome [9] | Potency [5] | Potency [6] | outcome [7]

CC(=O)OCC(=O)[C@@]1(O)CC[C@H]2[C@@H]3CCC4=CC(=O)CC[C@]4(C)[C@H]3C(=O)C[C@@]21C
inactive: Potency [8] | Potency [1] | outcome [3] | outcome [4] | outcome [9] | Potency [5] | Potency [6] | outcome [7]

O=Cc1cccc([N+](=O)[O-])c1
inactive: Potency [8] | Potency [1] | outcome [2] | outcome [3] | outcome [4] | outcome [9] | Potency [5] | Potency [6] | outcome [7]

COC(=O)[C@@H](N)Cc1ccc(O)c(O)c1
inactive: Potency [8] | Potency [1] | outcome [2] | outcome [3] | outcome [4] | outcome [9] | Potency [5] | Potency [6] | outcome [7]

COCCc1ccc(OCC(O)CNC(C)C)cc1 (stereo unspecified)
inactive: Potency [1] | outcome [2] | outcome [3] | outcome [4] | outcome [9] | Potency [6] | outcome [7]

O=C[C@H](O)[C@@H](O)[C@H](O)[C@H](O)CO
inactive: Potency [8] | Potency [1] | outcome [3] | outcome [10] | outcome [4] | outcome [9] | Potency [5] | Potency [6] | outcome [7]

NC(=O)COCCN1CCN(C(c2ccccc2)c2ccc(Cl)cc2)CC1 (stereo unspecified)
active: Potency [5] 2660 nM
inactive: Potency [1] | outcome [2] | outcome [3] | outcome [4] | Potency [6] | outcome [7]

CC(=O)N(CC(O)CO)c1c(I)c(C(=O)NCCO)c(I)c(C(=O)NCC(O)CO)c1I (stereo unspecified)
inactive: Potency [8] | Potency [1] | outcome [2] | outcome [3] | outcome [4] | outcome [9] | Potency [5] | Potency [6] | outcome [7]

CCc1nccnc1CC
inactive: Potency [8] | Potency [1] | outcome [2] | outcome [3] | outcome [4] | activity, negative = cytotoxicity [9] -7.52% [at 19 µM] | Potency [5] | viability change, negative = cytotoxic [6] -1.96% [at 15.8 µM] | outcome [7]

CCOC(=O)CC(C)=O
inactive: Potency [8] | Potency [1] | outcome [3] | outcome [10] | outcome [4] | outcome [9] | Potency [6] | outcome [7]

O=C1CCCC(=O)C1
inactive: Potency [8] | Potency [1] | outcome [2] | outcome [3] | outcome [4] | outcome [9] | Potency [5] | Potency [6] | outcome [7]

CCn1ccnc1CC1COc2ccccc2O1 (stereo unspecified)
inactive: Potency [8] | Potency [1] | outcome [2] | outcome [3] | outcome [4] | Potency [5] | Potency [6] | outcome [7]

ClC(Cl)(Br)Br
inactive: Potency [8] | Potency [1] | outcome [2] | outcome [3] | outcome [4] | Potency [5] | Potency [6] | outcome [7]

CN(C(=O)c1c(O)c2ccccc2n(C)c1=O)c1ccccc1
inactive: Potency [1] | outcome [2] | outcome [3] | outcome [4] | outcome [9] | Potency [5] | Potency [6] | outcome [7]

Cc1nc2c([nH]1)c(=O)n(C)c(=O)n2Cc1ccco1
inactive: Potency [8] | Potency [1] | outcome [2] | outcome [3] | outcome [4] | outcome [9] | Potency [5] | Potency [6] | outcome [7]

CC/C=C\CC/C=C/CO
inactive: Potency [8] | Potency [1] | outcome [3] | outcome [10] | outcome [4] | outcome [9] | Potency [5] | Potency [6] | outcome [7]

CN1C(=O)N(C)C(O)C1O (stereo unspecified)
inactive: Potency [8] | Potency [1] | outcome [2] | outcome [3] | outcome [4] | outcome [9] | Potency [5] | Potency [6] | outcome [7]

C=CCS(=O)(=O)O
inactive: Potency [1] | outcome [2] | outcome [3] | outcome [4] | outcome [9] | Potency [5] | Potency [6] | outcome [7]

From PubChem BioAssay (Tox21)
